Screening data from PubChem.
Giardia kill = Giardia lamblia killing. Giardia lamblia trophozoite viability. activity change, % at 7.66 µM, hits read low. 340,000 compounds, 0.15% hits. AID 540267; in the data active = activity change below about -80%; inconclusive = between about -30% and that limit;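 also: parasites exposed to compound for two days anaerobically before the ATP read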
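Luminescence from cellular ATP indicates surviving trophozoites (100 cells/well) following 48 hrs anaerobic compound treatment at 37 deg C; signal develops 15-30 min at room temperature.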
Vif-APOBEC3G blk = Vif-A3G binding inhibition | Q9HC16 | HeLa A3G-eYFP + Vif (tagged APOBEC3G with the HIV-1 protein that degrades it), YFP fluorescence, overnight | Potency, µM (top dose mostly 46.1 µM), actives largely listed as inhibitors | 410,000 compounds, 0.076% hits; also: nearly all actives have a fitted effect of over 60% in size
Target sequence (Q9HC16 whole entry, looked up): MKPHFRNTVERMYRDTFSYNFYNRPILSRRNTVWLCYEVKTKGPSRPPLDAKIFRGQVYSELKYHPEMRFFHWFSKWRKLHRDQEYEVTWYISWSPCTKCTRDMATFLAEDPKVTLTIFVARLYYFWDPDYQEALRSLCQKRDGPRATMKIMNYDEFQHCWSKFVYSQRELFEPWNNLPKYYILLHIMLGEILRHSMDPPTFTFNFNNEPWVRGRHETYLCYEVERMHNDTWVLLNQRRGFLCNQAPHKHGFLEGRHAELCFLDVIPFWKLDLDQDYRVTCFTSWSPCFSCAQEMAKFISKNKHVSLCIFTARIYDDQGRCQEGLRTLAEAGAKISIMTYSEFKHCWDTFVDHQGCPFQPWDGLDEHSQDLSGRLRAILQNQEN
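Read-out is eYFP fluorescence (Ex 488/Em 500-530) from Vif-expressing HeLa A3G-eYFP cells; more signal means A3G escaped Vif-mediated degradation. Cells plated overnight, compound pinned in, incubated overnight at 37 deg C.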
MCF10A rerep = inducers of DNA re-replication in MCF 10A breast cells; AID 624296; 350,000 compounds, 2.9% hits; Potency, µM (series often up to 46.1 µM), hits mostly activators; MCF 10A DNA re-replication, Hoechst nuclear intensity, 48 h; also: nearly all actives have a fitted effect of over 50% in size
Vif-A3F inh = Vif-A3F binding inhibition; Potency, µM (titrated, usually from 46.1 µM); 390,000 compounds, 0.2% hits; HeLa A3F-eYFP + Vif (tagged APOBEC3F with the HIV-1 protein that degrades it), YFP fluorescence increase; also: nearly all actives have a fitted effect of over 65% in size
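HeLa cells stably expressing A3F-eYFP plus Vif, plated and incubated overnight at 37 deg C, then exposed to compounds overnight at 37 deg C. Blocked degradation read as raised yellow fluorescence (Ex 488/Em 500-530).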
SW480 rerep = DNA re-replication induction in SW480 cells; Potency, µM (doses to about 46.1 µM), actives largely listed as activators; SW480 DNA re-replication, Hoechst DNA content imaging, 48 h; AID 624297; 340,000 compounds, 1.8% hits; also: nearly all actives have a fitted effect of over 55% in size
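Per well, 250 cells were exposed to pinned compound for 48 hr. Nuclear DNA was visualised with Hoechst (40 min, 37 C) and total object intensity recorded by fluorescence scanning.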
IL1B secr inh = inhibitors of inflammasome signaling (IL-1 beta secretion). THP-1 LPS/ATP IL-1B secretion, AlphaLISA, 16 h; active compounds read low. activity change, % at 57.5 µM. 360,000 compounds, 4.7% hits. AID 743279; in the data active = activity change below about -50%; inconclusive = mostly about -30% to -49%
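THP-1 cells pretreated 1 hr with compounds (up to 57.5 uM final), then stimulated with LPS (250 ng/mL final) plus ATP (1.25 mM final); secreted IL-1B measured by AlphaLISA after 16 hr, decreased signal indicating inhibition.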
Numbers stand for hits; i = inactive; ? = inconclusive; nt = not tested or not shown; [ ] = dose if it differs, or a comment. Rows were chosen to be rich in hits. Some 6.9% of all compounds tested hit in one or more screens of this group. Unless noted, calls follow the shape of the dose curve; as a rule, active = well fitted curve in the direction sought with a large enough effect; inconclusive = small, poorly fitted or top-dose-only effect, or another doubt; inactive = no such curve, though single readings can be large; an effect the other way counts as inactive or inconclusive.

SMILES	Giardia kill	Vif-APOBEC3G blk	MCF10A rerep	Vif-A3F inh	SW480 rerep	IL1B secr inh
CS(=O)(=O)Nc1ccc(C(=O)NCCSC2CCCCC2)cc1	i	i	i	i	i	i
CCOc1cc(/C=C2\CN(C)C/C(=C\c3ccc(O)c(OCC)c3)C2=O)ccc1O	i	?	0.73µM	i	1.6µM	-105
Cc1ccc2occ(CC(=O)N(Cc3ccccc3Cl)C3CCS(=O)(=O)C3)c2c1 (configuration not stated)	nt	i	nt	i	nt	nt
CC(C)(C)C1CCC(=NNc2ccc(S(N)(=O)=O)cc2[N+](=O)[O-])CC1 (configuration not stated)	i	i	?	i	i	-87
FC(F)Oc1ccc(NC(=S)NC2CCCCCCC2)cc1	i	i	i	?	i	-91.1
CC1CCN(S(=O)(=O)c2ccc3c(c2)N(CC(=O)O)C(=O)CO3)CC1	nt	i	nt	i	nt	nt
O=C(Nc1nc(-c2ccc(F)c(F)c2)cs1)C1=COCCO1	i	i	?	i	?	i
CCc1ccc(N2C(=O)C(Cl)=C(Nc3ccc(C(=O)N4CCCC4)cc3)C2=O)cc1	i	i	10µM	i	?	-92
COC(=O)c1ccc(-c2sc3nc(N4CCOCC4)c4c(c3c2N)CC(C)(C)OC4)o1	i	i	?	i	0.71µM	i
CCN(CC)CCn1c2ccccc2c2cnc(N=CN(C)C)c(C#N)c21	i	i	21µM	nt	i	nt
Cc1cccn2c(=O)c3cc(C(=O)NCCN4CCOCC4)c(=N)n(Cc4ccc(F)cc4)c3nc12	i	i	2.3µM	i	?	?
O=C(Nc1cc(Cl)cc(Cl)c1)c1ccc(F)c(S(=O)(=O)NC2CCCCC2)c1	nt	i	nt	i	nt	nt
COc1cccc(Cn2c3ccc(NC(=O)Cc4cc(OC)ccc4OC)cc3c(=O)n2C)c1	nt	?	nt	nt	nt	-78
COc1ccc(-c2c3c(nc4sc5c(=O)[nH]c(C)nc5c24)CCC3)cc1	i	i	?	i	i	i
O=C(NCC(c1ccc2c(c1)OCO2)N1CCN(c2ccccc2)CC1)c1ccccc1 (configuration not stated)	nt	i	nt	i	nt	nt
O=C(CSc1nnc(-c2ccncc2)n1-c1ccccc1)Nc1ccc(Br)cc1	nt	i	nt	i	nt	nt
CCCCNCCCOc1cccc(Cl)c1Cl	i	i	?	i	i	-63.8
CN1C(=O)/C(=C/c2ccccc2F)Sc2ccc(C(=O)N3CCCC3)cc21	i	i	i	i	i	-75
CCCCCCCCOC(=O)C[N+](C)(C)C/C=C(/C)Cl	i	i	i	i	i	i
O=S(=O)(NC(=S)c1ccccc1)c1ccccc1	i	i	i	i	i	i
Cc1ccc2nc3c(c(Nc4ccc(C)c(C)c4)c2c1)CCC3	nt	i	nt	i	nt	nt
Cc1cccc(C)c1OCC(=O)N/N=C/c1ccc2c(c1)OCO2	i	?	5.8µM	i	?	i
COc1ccc(NC(=O)c2oc3ccc(S(=O)(=O)N(C)C4CCCCC4)cc3c2C)cc1Cl	nt	i	nt	i	nt	nt
CCOc1cc(/C=C\c2[nH]c(=O)[nH]c(=O)c2[N+](=O)[O-])ccc1OC(C)CC (configuration not stated)	i	?	?	i	23µM	-92
Cn1c(=O)cc(SCC(=O)N2CCN(C3CCCCC3)CC2)c2ccccc21	i	i	?	i	i	-60.3
SMILES	Giardia kill	Vif-APOBEC3G blk	MCF10A rerep	Vif-A3F inh	SW480 rerep	IL1B secr inh
CC(=O)c1ccc(NC(=S)N2CCN(CCN3C(=O)c4cccc5cccc(c45)C3=O)CC2)cc1	i	i	i	i	i	i
COc1cc(CCC(=O)NCc2ccc3c(c2)CCN3C(=O)c2ccc(F)cc2)cc(OC)c1OC	nt	i	nt	i	nt	nt
Cc1ccccc1/C=C\c1nc2ccccc2c(=O)n1Cc1ccccc1	i	i	?	i	i	?
COc1ccc(C2CC(c3cccc(F)c3)=NN2c2ccc(S(N)(=O)=O)cc2)cc1 (configuration not stated)	i	i	2.06µM	i	2.31µM	i
O=C(NCCn1cccn1)c1ccc(OC2CCN(CCc3ccccc3)CC2)cc1	i	i	i	i	i[1.84 µM]	-81
CCn1cc(C(=O)NCc2ccccc2)c(=O)c2cc(F)c(N3CCN(C(=O)c4ccco4)CC3)cc21	i	i	?	i	i	-64
CCOC(=O)/C(=C/c1ccc(OC(F)F)cc1)C1=Nn2c(nnc2-c2ccc(Cl)cc2)SC1	i	i	3.7µM	i	7.3µM	-98
COc1ccc(CCNC(=O)Cc2c(C)c3c(cc(C)c4c(C)coc43)oc2=O)cc1	nt	i	nt	i	nt	nt
CC(=O)NCCCc1ccc(C(=O)COC(=O)CNC(=O)c2ccc3ccccc3c2)cc1	i	i	nt	nt	nt	nt
CC(=NNc1nc2ccccc2s1)c1ccncn1	i	i	7.3µM	i	?	-94
CC1(C)CCC[C@]2(C)[C@H]3Cc4cc(O)ccc4O[C@]3(C)CC[C@@H]12	i	i	11.6µM	i	i	i
CN1CCN(C(=O)CCN2C(=O)/C(=C/c3ccccc3Cl)SC2=S)CC1	i	i	5.8µM	i	?	-97
Cc1ccc(C(c2sc3nc(-c4ccco4)nn3c2O)N2CCN(Cc3ccccc3)CC2)cc1 (configuration not stated)	nt	i	nt	i	nt	nt
COc1ccc(CCNC(=O)c2cc3c(=O)n4cccc(C)c4nc3n(CCCN3CCOCC3)c2=N)cc1	i	i	?	i	2.6µM	i
COc1cccc(-n2nnnc2S(C)(=O)=O)c1	i	i	4.6µM	i	?	-92
Cc1cc(NC(=O)Cc2c(F)cccc2Cl)no1	i	i	7.3µM	i	?	i
CC(=NNC1=NCCN1)c1cn(C2=NCCN2)nc1C	nt	i	nt	nt	nt	i
S=C(Nc1cccnc1)NC1CCCCCCC1	i	i	i	i	i	i
O=C1N(Cc2cccc(Cl)c2)C[C@@H]2C[C@@H](c3cccc4cccnc34)N3CCC[C@@]123	i	i	?	?	?	i
CCOC(=O)/C(C#N)=C/Nc1ccsc1C(=O)OC	i	i	i	i	i	i
CC(C)c1ccc(Nc2ncnc3onc(-c4ccc(F)cc4)c23)cc1	nt	i	nt	i	nt	nt
Cc1nn(-c2ccccc2)c2nc(=O)n(-c3ccccc3)cc12	i	i	i[9.22 µM]	i	i	i
